The list is not random: actives were taken first. Their share in the collection is about 3.2%.
GLP1R cytotox: cytotoxic in the GLP-1 receptor inverse agonist counter-screen; HEK293 cAMP-luciferase reporter cells, luminescence, 24 h; Potency, µM (top dose mostly 38.3 µM), actives largely listed as inhibitors; actives 0.13% (n = 410,000);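 note: loss of luciferase light is scored as toxicity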
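MLSMR compounds, 24 hr on cells at 37 deg C/5% CO2; luminescence after luciferase reagent (12 min RT). Inhibition counted as the undesired cytotoxic outcome.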
GLP1R inv ag: GLP-1 receptor (human) inverse agonism; P43220; HEK293 GLP-1R CRE-luciferase, luminescence, 24 h; GLP-1R form is constitutively active; Potency, µM (doses to about 38.3 µM), hits mostly inhibitors; actives 1.6% (n = 410,000); AID 624417; note: nearly all actives have a fitted effect of over 55% in size
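qHTS in 1536-well format: reporter HEK293 cells expressing constitutive GLP-1R activity in DMEM + 10% Nu serum, 24 hr with compounds at 37 deg C, luminescence read after 12 min with detection reagent.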
GLP-1R agonist: agonists of human GLP-1 receptor; HEK293 GLP-1R CRE-luciferase, luminescence, 4-6 h; cells express a hypersensitive GLP-1R form; actives 0.007% (n = 380,000); Potency, µM (titrated, usually from 45.6 µM), hits mostly activators
ClpP mod: qHTS Assay for Activators of ClpP. ATP-dependent Clp protease proteolytic subunit (Bacillus subtilis (strain 168)), P80244. purified B. subtilis ClpP, FRET peptide cleavage, 20 min. Potency, µM (highest dose often 57.5 µM). actives 1.9% (n = 340,000); active = well fitted falling curve with a large enough effect; inconclusive = small, poorly fitted or top-dose-only effect; inactive = no such curve, though single readings can be large or run the other way; note: the source files actives as falling curves though it sought activators and does not explain the sign; nearly all actives have a fitted effect of over 65% in size
Target sequence (P80244 whole entry, looked up): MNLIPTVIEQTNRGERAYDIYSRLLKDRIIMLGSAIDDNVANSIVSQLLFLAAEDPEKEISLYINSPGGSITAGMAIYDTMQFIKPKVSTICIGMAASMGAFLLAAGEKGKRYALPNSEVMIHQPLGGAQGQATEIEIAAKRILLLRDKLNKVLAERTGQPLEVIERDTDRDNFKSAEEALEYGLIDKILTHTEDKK
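Buffer: 100 mM Tris/HCl pH8, 100 mM KCl, 0.05% low protease BSA, 2.5% glycerol, 0.01% Tween-20. ClpP 10 microg/mL final; 20 min RT; delta FRET normalized to ADEP and DMSO controls.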
Of the large screens only hits and unclear results are named; the others gave an inactive call. Unless noted, calls come from the whole dose curve; as a rule, active = well fitted curve in the direction sought with a large enough effect; inconclusive = small, poorly fitted or top-dose-only effect, or another doubt; inactive = no such curve, though single readings can be large; an effect the other way counts as inactive or inconclusive.

COc1ccc(-c2nc(-c3ccccc3)c(-c3ccc(O)cc3)[nH]2)cc1	GLP1R inv ag inconclusive, ClpP mod 5µM (no result: GLP-1R agonist)
Cc1ccc(Sc2ncccc2COC(=O)Nc2c(C)cccc2C)cc1	GLP1R inv ag 7.9µM
CCCC(=O)N1CC(=O)Nc2ccc(C)cc2C1c1ccccc1 (centres undefined)	ClpP mod 18µM
COc1cccc(-c2cnc(NCc3ccccc3Cl)n2C)c1	GLP1R cytotox inconclusive, GLP1R inv ag inconclusive
O=C1CC(N(CCc2ccccc2)C(=S)Nc2cc(Cl)ccc2Cl)C(=O)N1c1c(Cl)cccc1Cl (centres undefined)	GLP1R inv ag 4.47µM
NNC(=O)c1cccc(COc2ccc(Br)cc2)c1	GLP1R inv ag 5µM
Cc1ccccc1CS(=O)(=O)CCC(=O)N1CCN(c2ccc(N3CCOCC3)nn2)CC1	ClpP mod 22µM
O=C(c1nc2nc(-c3ccccc3)cc(C(F)(F)F)n2n1)N1CCOCC1	ClpP mod 28µM
CC(C)N(CC#CCC(O)(c1ccccc1)C1CCCC1)CCO (centres undefined)	GLP1R inv ag inconclusive
Cc1oc(-c2ccccc2)nc1CNC(=O)NC1CCCCC1	none (no result: GLP-1R agonist)
CN(C)c1cc(NC(=O)CNC(C)(C)C)c2ccccc2n1	GLP1R inv ag inconclusive
CCOc1ccc2nc(NC3=NC(C)(C)C=C(C)N3)nc(C)c2c1	GLP1R cytotox inconclusive, GLP1R inv ag inconclusive
Cc1cccc(NC(=S)NCc2ccc(F)cc2)c1	GLP1R cytotox inconclusive, GLP1R inv ag inconclusive
CCOC(=O)C1CCN(c2nc3c(S(=O)(=O)c4ccc(Br)cc4)nnn3c3ccsc23)CC1	ClpP mod 14.1µM (no result: GLP-1R agonist)
Cc1ccc(C(=O)N(Cc2ccco2)c2ccccn2)cc1	none (no result: GLP-1R agonist)
COc1ccc(C2C=C(c3ccc(Cl)cc3)Nc3nc(-c4ccc(Cl)cc4)nn32)cc1 (centres undefined)	GLP1R inv ag inconclusive (no result: GLP-1R agonist)
C#CCCCCCCC#CCN(C)C	ClpP mod 31.6µM
O=C1CCCN1CCC(=O)N1CCCC(Nc2ccc(F)cc2)C1 (centres undefined)	ClpP mod 28µM
N#CCC(=O)NN	none (no result: GLP1R cytotox, GLP1R inv ag, ClpP mod)
CCn1c(C)c(C)c2cc(C(=O)NCCc3cc(OC)c(OC)c(OC)c3)ccc21	none (no result: GLP-1R agonist)
CC(C)c1nn2c(=O)cc(COC(=O)c3ccccc3NC(=O)c3cccc(Cl)c3)nc2s1	ClpP mod 10µM (no result: GLP-1R agonist)
O=C(NC(Cc1ccccc1)C(=O)N1CCc2ccccc2C1)c1ccccc1 (centres undefined)	GLP1R inv ag 8.9µM (no result: ClpP mod)
COc1ccc(-c2noc3c2-c2nc(-c4ccccc4C)sc2CC3)cc1	GLP1R inv ag inconclusive, ClpP mod 25.1µM
CN(C)c1ccc(-c2noc(-c3ccccc3O)n2)cc1	ClpP mod 10µM
CCN1CCc2c(C#N)c(N3CCCCC3)nc(NCc3ccccc3)c2C1	GLP1R inv ag inconclusive, ClpP mod inconclusive
Cc1ccc(NNC(=O)C(O)(c2cccc(C(F)(F)F)c2)c2cccc(C(F)(F)F)c2)cc1	GLP1R cytotox inconclusive, GLP1R inv ag 3.16µM
CCN(Cc1cc2cc(OC)ccc2[nH]c1=O)C(=O)c1ccncc1	ClpP mod inconclusive
CC(=O)c1cccc(NC(c2ccc(F)cc2)c2nnc(-c3ccccc3)o2)c1 (centres undefined)	GLP1R inv ag inconclusive
CCOC(=O)C1CCCN(C(=O)c2ccc3nc(-c4ccccc4)c(-c4ccccc4)nc3c2)C1 (centres undefined)	GLP1R inv ag inconclusive
COc1ccc(N2CCN(C(=O)Cn3c(-c4cccs4)cc4ccccc43)CC2)cc1	ClpP mod 32µM (no result: GLP-1R agonist)
Cc1ccc2c(C(=O)CNc3nccs3)c[nH]c2c1	none (no result: GLP1R cytotox, GLP1R inv ag, GLP-1R agonist)
C=CCNc1nc(N2CCCC2)nc2ccccc12	GLP1R inv ag inconclusive, ClpP mod 31.6µM
CCCCn1nc(NC(=O)CC(C)C)c2cc3cc(OC)ccc3nc21	none
COc1ccc(N(C)C(=O)c2nc(-c3cccc(F)c3)n3c2CCCCC3)c(OC)c1	GLP1R inv ag inconclusive (no result: GLP-1R agonist)
Cc1cc(Nc2cccc(Cl)c2)nc2ccc(NC(=O)c3cccc(N(C)C)c3)cc12	GLP1R inv ag 5.6µM
Cc1ccc(C)c(N2CCN(S(=O)(=O)c3ccc(-c4cnc(C5CC5)o4)cc3)CC2)c1	GLP1R inv ag inconclusive, ClpP mod inconclusive (no result: GLP-1R agonist)
CN(C)c1ccc(N=Nc2ccc(C(=O)O)cc2)cc1	GLP1R cytotox inconclusive, GLP1R inv ag 2.51µM (no result: ClpP mod)
CCN(Cc1ccccc1)C(c1ccncc1)c1nnnn1C(C)(C)C (centres undefined)	none
c1ccc2c(c1)CCN(c1nc3cc4c(cc3s1)OCCO4)C2	GLP1R inv ag 7.1µM

Bioassay records deposited in PubChem BioAssay by National Center for Advancing Translational Sciences (NCATS).
